# Data taken from PubChem BioAssay (Tox21).
# Records with an inconclusive call do not appear. Where a call stands in place of a potency, no number is given. Activity calls are given as the source filed them. Calls follow the shape of the dose curve; as a rule, active = well fitted cell-killing curve with a large enough effect in the repeat runs; inconclusive = weak or mixed curves, or effect the other way; inactive = flat fitted curve, though single readings scatter.
# Legend:
# [1] = cAMP Responsive Elements (CRE) small molecule antagonists, cell-based qHTS assay: qHTS cell viability counter screen (AID 2060913); settings: CRE-bla HEK293T viability, CellTiter-Glo luminescence, 5 h; series mostly up to 92.4 µM; also: nearly all actives have a fitted effect of over 40% in size
# Summary of the method: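 HEK293T CRE-bla, 2,000 cells/well, 18 h preincubation; cpd in DMSO + NKH477 0.25 uM final, 3 h 37 C/5% CO2; LiveBLAzer 2 h RT, then CellTiter-Glo 30 min RT, luminescence.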
# [2] = cAMP Responsive Elements (CRE) small molecule agonists, cell-based qHTS assay: qHTS cell viability counter screen (AID 2060914); settings: CRE-bla HEK293T viability, CellTiter-Glo luminescence, 5 h; series mostly up to 92.4 µM; also: nearly all actives have a fitted effect of over 50% in size
# Summary of the method: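 In the same wells as the reporter read, viability of CRE-bla HEK 293T cells was quantified by CellTiter-Glo luminescence after a 3 h compound exposure.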
Compound,Potency [1],Potency [2]
Cc1cc(NS(=O)(=O)c2ccc(N)cc2)nc(C)n1,inactive,inactive
O=C1c2ccccc2C(=O)N1CCl,inactive,inactive
CCCCOCCOC(=O)c1ccccc1C(=O)OCCOCCCC,inactive,inactive
CCCCCCCC(=O)N(C)C,inactive,inactive
CC(=O)OC[C@H]1O[C@@](COC(C)=O)(O[C@H]2O[C@H](COC(C)=O)[C@@H](OC(C)=O)[C@H](OC(C)=O)[C@H]2OC(C)=O)[C@@H](OC(C)=O)[C@@H]1OC(C)=O,inactive,inactive
Nc1nc2ncc(CNc3ccc(C(=O)N[C@@H](CCC(=O)O)C(=O)O)cc3)nc2c(=O)[nH]1,inactive,inactive
C/C=C/C=N/NC(=O)c1ccncc1,inactive,inactive
OC1CCCCC1,inactive,inactive
COC(=O)CC(=O)C(C)(C)C,inactive,inactive
c1ccc2c(c1)ccc1c3ccccc3ccc21,inactive,inactive
C=CCOCC(CO)(COCC=C)COCC=C,inactive,inactive
C1CCC2OC2C1 (stereo unspecified),inactive,inactive
C[Si](Cl)(c1ccccc1)c1ccccc1,inactive,inactive
